# Residue numbers refer to the chain shown, from its start.
# Key:
# Test in all cases: yeast three-hybrid, YBZ-1, SC-Leu-His + 0.5 mM 3-AT, 4 days
# Conditions in all cases: tags: N-Gal4 AD-HA kept; label: inside an RPR1-promoter hybrid RNA with tandem MS2 sites; ssRNA
# PUM1 PUF domain R6-CFE = target: T1, PUM1 PUF domain R6-CFE (Homo sapiens, UniProt Q14671 828-1176, N1043C;Y1044F;Q1047E)
# T1 sequence: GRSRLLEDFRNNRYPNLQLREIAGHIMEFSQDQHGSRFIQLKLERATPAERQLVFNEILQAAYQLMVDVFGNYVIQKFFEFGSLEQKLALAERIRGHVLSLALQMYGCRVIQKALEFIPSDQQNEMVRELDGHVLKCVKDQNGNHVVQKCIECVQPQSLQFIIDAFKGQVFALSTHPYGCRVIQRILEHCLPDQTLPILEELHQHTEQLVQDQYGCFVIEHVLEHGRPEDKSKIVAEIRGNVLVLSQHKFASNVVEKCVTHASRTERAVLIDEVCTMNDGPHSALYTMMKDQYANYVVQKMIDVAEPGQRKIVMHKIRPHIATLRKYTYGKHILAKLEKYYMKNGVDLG
# Method in brief: (§1)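 The interaction score is the logarithmic change in variant frequency from input to selection. It uses log2, with a pseudocount of 1 for absent variants, and frequencies came from PCR-amplified, Illumina-sequenced repeat regions. The libraries were Pumilio-1 PUF domains randomized at the three base-contacting residues per repeat, co-expressed with matching RNA elements in strain YBZ-1 (LexA–MS2 coat fusion, HIS3 reporter). Plating lasted four days on SC-Leu (input) or SC-Leu-His + 0.5 mM 3-AT (selection).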
# PUM1 PUF domain R3-FRG = PUM1 PUF domain R3-FRG (Homo sapiens, UniProt Q14671 828-1176, C935F;Q939G)
# Method in brief: as §1
# PUM1 PUF domain R3-IRV = PUM1 PUF domain R3-IRV (Homo sapiens, UniProt Q14671 828-1176, C935I;Q939V)
# Method in brief: as §1
# PUM1 PUF domain R3-IWL = PUM1 PUF domain R3-IWL (Homo sapiens, UniProt Q14671 828-1176, C935I;R936W;Q939L)
# Method in brief: as §1
# PUM1 PUF domain R3-SSE = PUM1 PUF domain R3-SSE (Homo sapiens, UniProt Q14671 828-1176, C935S;R936S;Q939E)
# Method in brief: as §1
# PUM1 PUF domain R5-RGR = PUM1 PUF domain R5-RGR (Homo sapiens, UniProt Q14671 828-1176, C1007R;R1008G;Q1011R)
# Method in brief: as §1
# PUM1 PUF domain R5-RMS = PUM1 PUF domain R5-RMS (Homo sapiens, UniProt Q14671 828-1176, C1007R;R1008M;Q1011S)
# Method in brief: as §1
# PUM1 PUF domain R5-HFF = PUM1 PUF domain R5-HFF (Homo sapiens, UniProt Q14671 828-1176, C1007H;R1008F;Q1011F)
# Method in brief: as §1
# PUM1 PUF domain R5-QGC = PUM1 PUF domain R5-QGC (Homo sapiens, UniProt Q14671 828-1176, C1007Q;R1008G;Q1011C)
# Method in brief: as §1
# PUM1 PUF domain R7-RPM = PUM1 PUF domain R7-RPM (Homo sapiens, UniProt Q14671 828-1176, S1079R;N1080P;E1083M)
# Method in brief: as §1
# PUM1 PUF domain R5-LHV = PUM1 PUF domain R5-LHV (Homo sapiens, UniProt Q14671 828-1176, C1007L;R1008H;Q1011V)
# Method in brief: as §1
# PUM1 PUF domain R4-SRV = PUM1 PUF domain R4-SRV (Homo sapiens, UniProt Q14671 828-1176, N971S;H972R;Q975V)
# Method in brief: as §1
# PUM1 PUF domain R5-PRC = PUM1 PUF domain R5-PRC (Homo sapiens, UniProt Q14671 828-1176, C1007P;Q1011C)
# Method in brief: as §1
# PUM1 PUF domain R6-AFQ = target: T2, PUM1 PUF domain R6-AFQ (Homo sapiens, UniProt Q14671 828-1176, N1043A;Y1044F)
# T2 sequence: T1 sequence with C216A, E220Q
# Method in brief: as §1
# PUM1 PUF domain R4-FGA = PUM1 PUF domain R4-FGA (Homo sapiens, UniProt Q14671 828-1176, N971F;H972G;Q975A)
# Method in brief: as §1
# PUM1 PUF domain R8-RYG = PUM1 PUF domain R8-RYG (Homo sapiens, UniProt Q14671 828-1176, N1122R;Q1126G)
# Method in brief: as §1
# PUM1 PUF domain R4-GHP = PUM1 PUF domain R4-GHP (Homo sapiens, UniProt Q14671 828-1176, N971G;Q975P)
# Method in brief: as §1
# PUM1 PUF domain R4-NRA = PUM1 PUF domain R4-NRA (Homo sapiens, UniProt Q14671 828-1176, H972R;Q975A)
# Method in brief: as §1
# PUM1 PUF domain R5-KRR = PUM1 PUF domain R5-KRR (Homo sapiens, UniProt Q14671 828-1176, C1007K;Q1011R)
# Method in brief: as §1
# PUM1 PUF domain R1-QRS = PUM1 PUF domain R1-QRS (Homo sapiens, UniProt Q14671 828-1176, S863Q;Q867S)
# Method in brief: as §1
sequence,measurement,setting,value
GGCUAGAACUAGUGGAUCCCCCGGCGCCCGGCGGCUCGAGCCCGGGUAAGUGAAAAUAGUCUGCAUGCCGCCGGGCGCCAUGCCUGCAGGUCGACUCUAGAAAACAUG,binding signal,PUM1 PUF domain R6-CFE,6.12 log2 enrichment (interaction score)
GGCUAGAACUAGUGGAUCCCCCGGCGCCCGGCGGCUCGAGCCCGGGUAAGUGUAAGUAGUCUGCAUGCCGCCGGGCGCCAUGCCUGCAGGUCGACUCUAGAAAACAUG,binding signal,PUM1 PUF domain R3-FRG,5.59 log2 enrichment (interaction score)
same,binding signal,PUM1 PUF domain R3-IRV,1.69 log2 enrichment (interaction score)
same,binding signal,PUM1 PUF domain R3-IWL,2.77 log2 enrichment (interaction score)
same,binding signal,PUM1 PUF domain R3-SSE,6.26 log2 enrichment (interaction score)
GGCUAGAACUAGUGGAUCCCCCGGCGCCCGGCGGCUCGAGCCCGGGUAAGUGUUAAUAGUCUGCAUGCCGCCGGGCGCCAUGCCUGCAGGUCGACUCUAGAAAACAUG,binding signal,PUM1 PUF domain R5-RGR,3.07 log2 enrichment (interaction score)
same,binding signal,PUM1 PUF domain R5-RMS,2.79 log2 enrichment (interaction score)
same,binding signal,PUM1 PUF domain R5-HFF,3.86 log2 enrichment (interaction score)
same,binding signal,PUM1 PUF domain R5-QGC,2.19 log2 enrichment (interaction score)
GGCUAGAACUAGUGGAUCCCCCGGCGCCCGGCGGCUCGAGCCCGGGUAAGUUUAAAUAGUCUGCAUGCCGCCGGGCGCCAUGCCUGCAGGUCGACUCUAGAAAACAUG,binding signal,PUM1 PUF domain R7-RPM,3.18 log2 enrichment (interaction score)
GGCUAGAACUAGUGGAUCCCCCGGCGCCCGGCGGCUCGAGCCCGGGUAAGUCUAAAUAGUCUGCAUGCCGCCGGGCGCCAUGCCUGCAGGUCGACUCUAGAAAACAUG,binding signal,PUM1 PUF domain R7-RPM,0.93 log2 enrichment (interaction score)
GGCUAGAACUAGUGGAUCCCCCGGCGCCCGGCGGCUCGAGCCCGGGUAAGUGUAAAUAGUCUGCAUGCCGCCGGGCGCCAUGCCUGCAGGUCGACUCUAGAAAACAUG,binding signal,PUM1 PUF domain R5-LHV,3.57 log2 enrichment (interaction score)
same,binding signal,PUM1 PUF domain R4-SRV,3.51 log2 enrichment (interaction score)
same,binding signal,PUM1 PUF domain R5-PRC,4.13 log2 enrichment (interaction score)
same,binding signal,PUM1 PUF domain R3-IRV,2.93 log2 enrichment (interaction score)
same,binding signal,PUM1 PUF domain R6-AFQ,3.75 log2 enrichment (interaction score)
same,binding signal,PUM1 PUF domain R4-FGA,1.37 log2 enrichment (interaction score)
same,binding signal,PUM1 PUF domain R3-IWL,4.86 log2 enrichment (interaction score)
same,binding signal,PUM1 PUF domain R8-RYG,5.75 log2 enrichment (interaction score)
same,binding signal,PUM1 PUF domain R4-GHP,5.41 log2 enrichment (interaction score)
same,binding signal,PUM1 PUF domain R3-SSE,0.23 log2 enrichment (interaction score)
GGCUAGAACUAGUGGAUCCCCCGGCGCCCGGCGGCUCGAGCCCGGGUAAGUGUAUAUAGUCUGCAUGCCGCCGGGCGCCAUGCCUGCAGGUCGACUCUAGAAAACAUG,binding signal,PUM1 PUF domain R4-SRV,1.19 log2 enrichment (interaction score)
same,binding signal,PUM1 PUF domain R4-FGA,2.95 log2 enrichment (interaction score)
same,binding signal,PUM1 PUF domain R4-NRA,2.48 log2 enrichment (interaction score)
GGCUAGAACUAGUGGAUCCCCCGGCGCCCGGCGGCUCGAGCCCGGGUAAGUGUCAAUAGUCUGCAUGCCGCCGGGCGCCAUGCCUGCAGGUCGACUCUAGAAAACAUG,binding signal,PUM1 PUF domain R5-LHV,1.43 log2 enrichment (interaction score)
same,binding signal,PUM1 PUF domain R5-RGR,3.52 log2 enrichment (interaction score)
same,binding signal,PUM1 PUF domain R5-KRR,3.6 log2 enrichment (interaction score)
same,binding signal,PUM1 PUF domain R5-RMS,3.6 log2 enrichment (interaction score)
GGCUAGAACUAGUGGAUCCCCCGGCGCCCGGCGGCUCGAGCCCGGGUAAGUGUACAUAGUCUGCAUGCCGCCGGGCGCCAUGCCUGCAGGUCGACUCUAGAAAACAUG,binding signal,PUM1 PUF domain R4-SRV,0.98 log2 enrichment (interaction score)
same,binding signal,PUM1 PUF domain R4-FGA,3.23 log2 enrichment (interaction score)
same,binding signal,PUM1 PUF domain R4-GHP,5.4 log2 enrichment (interaction score)
GGCUAGAACUAGUGGAUCCCCCGGCGCCCGGCGGCUCGAGCCCGGGUAAGUGUAAAUUGUCUGCAUGCCGCCGGGCGCCAUGCCUGCAGGUCGACUCUAGAAAACAUG,binding signal,PUM1 PUF domain R1-QRS,2.7 log2 enrichment (interaction score)
GGCUAGAACUAGUGGAUCCCCCGGCGCCCGGCGGCUCGAGCCCGGGUAAGUGGAAAUAGUCUGCAUGCCGCCGGGCGCCAUGCCUGCAGGUCGACUCUAGAAAACAUG,binding signal,PUM1 PUF domain R6-CFE,2.88 log2 enrichment (interaction score)
GGCUAGAACUAGUGGAUCCCCCGGCGCCCGGCGGCUCGAGCCCGGGUAAGCGUAAAUAGUCUGCAUGCCGCCGGGCGCCAUGCCUGCAGGUCGACUCUAGAAAACAUG,binding signal,PUM1 PUF domain R8-RYG,5.66 log2 enrichment (interaction score)
